This note sets out measurements from PubChem BioAssay (Tox21).

Each structure is given as a SMILES string. A number with no mark means an inactive call. Results filed as inconclusive are left out. Active and inactive are the calls of the source. Unless noted, the call rests on the fitted dose curve; in most records, active means well fitted curve in the direction sought with a large enough effect in the repeat runs; inconclusive means weak or mixed curves; inactive means no such curve, though single readings can be large; an effect the other way counts as inactive or inconclusive.

Assay [1] is described as follows: qHTS assay for small molecules that induce genotoxicity in human embryonic kidney cells expressing luciferase-tagged ATAD5 (AID 651632). Further: nearly all actives have a fitted effect of over 15% in size. The gist of the method:
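Reporter cells (HEK293T) express luciferase-tagged ATAD5, a protein that accumulates after DNA damage. Treat 16 hr at 37C/5% CO2, add Amplite, wait 30 min at RT, and read luminescence.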
In general terms: qHTS replaces the single test concentration by a dilution series.

The nature of assay [2]: qHTS assay for small molecules that induce genotoxicity in human embryonic kidney cells expressing luciferase-tagged ATAD5 - cell viability (AID 651634; calls by dose curve; further: nearly all actives have a fitted effect of over 25% in size; further: potency means the concentration at half of the fitted maximal effect). An outline of the steps: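 Seeding of 2,000 HEK293T ATAD5-luciferase cells per well preceded pin-tool compound transfer. Plates sat 15.5 hr at 37C under 5% CO2, then fluorescence was read after 30 min with CellTiter-Fluor.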

Assay [3] in a line: qHTS assay for small molecule disruptors of the mitochondrial membrane potential - cell viability (AID 720634; calls by dose curve; further: nearly all actives have a fitted effect of over 20% in size; further: potency means the concentration at half of the fitted maximal effect). An outline of the steps:
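Measuring cytotoxicity alongside mitochondrial potential, the screen quantified ATP by luminescence in HepG2 cells after 1 hr compound incubation and a 30 min room-temperature CellTiter-Glo step.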

A short description of assay [4]: qHTS assay to test for compound auto fluorescence at 590 nm (red) in HepG2 cells (AID 720674). An outline of the steps: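 Rose Bengal sodium served as the red fluorophore standard. HepG2 monolayers (overnight attachment, MEM with 10% FBS) were exposed to test compounds for 1 hr at 37 C and read at Ex 540/Em 590 nm.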
A short description of assay [5]: qHTS assay to test for compound auto fluorescence at 535 nm (green) in HepG2 cells (AID 720675).
Assay [6] is described as follows: qHTS assay to test for compound auto fluorescence at 460 nm (blue) in HEK293 cells (AID 720678). The gist of the method: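 Blue read-out at excitation 405 nm and emission 460 nm follows overnight compound exposure of HEK293 cells at 37C in 5% CO2. Activity is given as auto fluorescence equivalency to triamterene.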
Assay [7] is described as follows: qHTS assay to test for compound auto fluorescence at 590 nm (red) in HEK293 cells (AID 720679). The gist of the method:
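Red channel, Ex/Em 540/590nm; signal expressed as equivalency to Rose Bengal sodium. HEK293, 2,000 cells/well, 10% dialyzed FBS; 23 nL compound pinned after 4-5 hr attachment; overnight 37C/5% CO2 before reading.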

Assay [8] in a line: qHTS assay to test for compound auto fluorescence at 460 nm (blue) in HEK293 cell free culture (AID 720681). The gist of the method:
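Test compounds were pinned into cell-free culture medium (DMEM with 10% FBS) and fluorescence was read directly at Ex/Em 405/460 nm. Signals were expressed as fluorescence equivalents of triamterene, with DMSO vehicle as control.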

Assay [9] in a line: qHTS assay to test for compound auto fluorescence at 535 nm (green) in HEK293 cell free culture (AID 720682). The gist of the method: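 Intrinsic compound fluorescence is measured in culture medium containing 10% FBS, with excitation at 485 nm and detection at 535 nm, referenced to fluorescein.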
Assay [10] is described as follows: qHTS assay to test for compound auto fluorescence at 590 nm (red) in HEK293 cell free culture (AID 720683). An outline of the steps: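 Tox21 10K library compounds were pinned into cell-free DMEM with 10% FBS and fluorescence was read at excitation 540 nm. Activity is expressed as Rose Bengal sodium equivalency.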
Assay [11] in a line: qHTS assay to test for compound auto fluorescence at 460 nm (blue) in HepG2 cell free culture (AID 720685). An outline of the steps: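 Compound (23 nL) or DMSO pinned into cell-free MEM with 10% FBS; blue fluorescence read at 405/460 nm excitation/emission, expressed as auto-fluorescence equivalency to triamterene.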
Assay [12] can be described thus: qHTS assay to test for compound auto fluorescence at 535 nm (green) in HepG2 cell free culture (AID 720686).
The nature of assay [13]: qHTS assay to test for compound auto fluorescence at 460 nm (blue) in HepG2 cells (AID 720687). The gist of the method: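 Cells (2,000/well in MEM with 10% FBS) attached overnight at 37 C, then were exposed to compound or DMSO for 1 hr at 37 C, 5% CO2. Fluorescence read at Ex/Em 405/460 nm, expressed as triamterene-equivalent signal.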
For assay [14], the target named is Glucocorticoid receptor (Homo sapiens) (UniProt P04150). As to the kind of experiment: qHTS assay to identify small molecule agonists of the glucocorticoid receptor (GR) signaling pathway (AID 720691; active means well fitted activation curve with a large enough effect in the signal ratio in the repeat runs, not every such curve was filed as active; the % refers to the signal ratio). To be noted: GR-bla HeLa, beta-lactamase reporter ratio, 18 h; activation: at 62.4 µM (top of the series). An outline of the steps: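 Reporter read-out: fluorescence intensity following 2 h room-temperature LiveBLAzer B/G FRET substrate loading. Prior step: GR-bla HeLa cells held 4 h, then treated 18 h at 37 C.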

Assay [15] in a line: qHTS assay to test for compound auto fluorescence at 535 nm (green) in HEK293 cells (AID 720680).
A short description of assay [16]: qHTS assay for small molecule agonists of the p53 signaling pathway - cell viability (AID 651633; calls by dose curve; further: potency means the concentration at half of the fitted maximal effect; nearly all actives have a fitted effect of over 30% in size). An outline of the steps:
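p53RE-bla cells, seeded at 4,000 per well and rested 5 h at 37 C/5% CO2, received compounds in DMSO for 16 h at 37 C. CellTiter-Glo was then added, and luminescence was read after 30 min at room temperature to gauge cytotoxicity.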

A short description of assay [17]: qHTS assay for small molecule disruptors of the mitochondrial membrane potential (AID 720635). Further: potency means the concentration at half of the fitted maximal effect. The gist of the method: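 HepG2 cells (2,000/well) attached overnight at 37C, then took compound for 1 hr at 37C, 5% CO2. Mito-MPS dye was added for 30 min; fluorescence was read at 490/535 nm (monomers) and 540/590 nm (aggregates).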
Assay [18] in a line: qHTS assay to test for compound auto fluorescence at 590 nm (red) in HepG2 cell free culture (AID 720684). The gist of the method:
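Measured in medium alone (MEM containing 10% FBS) following pintool addition of compound; emission at 590 nm with 540 nm excitation, referenced to Rose Bengal sodium.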

The target in assay [19] is Glucocorticoid receptor (Homo sapiens) (UniProt P04150). As to the kind of experiment: qHTS assay to identify small molecule antagonists of the glucocorticoid receptor (GR) signaling pathway (AID 720692; active means well fitted inhibition curve with a large enough effect in the signal ratio in the repeat runs, not every such curve was filed as active; the % refers to the signal ratio). An outline of the steps: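 Dexamethasone (5 nM final) stimulated a stably integrated GRE-beta-lactamase reporter in HeLa cells during 18 h co-incubation with compounds; signal was quantified as fluorescence intensity of B/G FRET substrate after 2 h.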

Chain of Glucocorticoid receptor (Homo sapiens) (P04150 whole entry, looked up): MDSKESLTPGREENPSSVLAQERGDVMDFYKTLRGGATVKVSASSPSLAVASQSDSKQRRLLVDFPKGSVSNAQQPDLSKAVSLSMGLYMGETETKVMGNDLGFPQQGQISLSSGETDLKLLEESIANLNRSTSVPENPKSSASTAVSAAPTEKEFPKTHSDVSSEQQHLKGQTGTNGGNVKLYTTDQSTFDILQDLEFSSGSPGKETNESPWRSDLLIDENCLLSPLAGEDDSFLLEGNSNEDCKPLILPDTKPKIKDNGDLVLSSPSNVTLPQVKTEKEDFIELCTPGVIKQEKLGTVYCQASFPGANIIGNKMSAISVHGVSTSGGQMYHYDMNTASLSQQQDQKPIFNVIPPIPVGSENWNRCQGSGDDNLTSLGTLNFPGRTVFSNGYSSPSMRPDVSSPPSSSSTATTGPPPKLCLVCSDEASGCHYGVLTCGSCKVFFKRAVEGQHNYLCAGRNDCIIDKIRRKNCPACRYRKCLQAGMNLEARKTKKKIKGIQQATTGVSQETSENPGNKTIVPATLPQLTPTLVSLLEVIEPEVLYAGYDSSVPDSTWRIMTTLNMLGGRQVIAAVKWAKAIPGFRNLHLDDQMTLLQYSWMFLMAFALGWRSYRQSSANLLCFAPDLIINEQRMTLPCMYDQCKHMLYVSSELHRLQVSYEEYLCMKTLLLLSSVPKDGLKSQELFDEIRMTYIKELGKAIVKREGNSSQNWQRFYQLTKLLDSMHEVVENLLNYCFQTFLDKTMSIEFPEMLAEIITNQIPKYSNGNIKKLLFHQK

Consider `CCN1CCN(c2cc(-c3ccc(F)cc3)c3c(n2)CCCCCC3)CC1`, for which the Potency entry in assay [1], in [2], in assay [3], in [4], in assay [5] and in [6] was “inactive” each time. Moreover, the Potency result in assay [7], in assay [8], in assay [9], in [10], in [11] and in assay [12] was “inactive” each time. Also, the Potency result in assay [13] and in [14] was “inactive” in each case.

`CC(=O)Nc1ccc(O)cc1`: the Potency result in assay [1], in [2], in assay [3], in [4], in assay [5] and in assay [6] was “inactive” each time. Besides, the Potency result in assay [7], in [15], in [8], in [9], in assay [10] and in assay [11] was “inactive” each time. Further, the Potency entry in [12] and in assay [13] was “inactive” in each case.

Turning to `COc1ccc2sc(C(=O)Nc3nnn[nH]3)c(OC(C)C)c2c1`, the Potency entry in assay [1], in assay [3], in assay [4], in assay [6], in assay [7] and in [15] was “inactive” in each case. Besides, the Potency entry in assay [8], in assay [9], in [10], in assay [12], in [13] and in assay [14] was “inactive” each time. In assay [16], the Potency was 24.2 µM (active).

Regarding `CC(C(O)c1ccccc1)N(C)CCOC(c1ccccc1)c1ccccc1` (centres undefined), the Potency result in assay [1], in assay [2], in assay [3], in assay [4], in [6] and in assay [7] was “inactive” throughout. In addition, the Potency entry in [15], in assay [8], in assay [9], in [10], in [11] and in assay [12] was “inactive” throughout. In addition, the Potency entry in [13] and in [14] was “inactive” throughout.

Regarding `CCc1ccc(O)c(C(C)(C)C)c1`, the Potency result in assay [1], in [2], in assay [3], in [4], in [5] and in assay [6] was “inactive” in each case. Moreover, the Potency result in assay [7], in assay [15], in assay [8], in assay [9], in assay [10] and in [18] was “inactive” in each case. The Potency result in [11], in assay [12], in assay [13] and in [19] was “inactive” throughout. Also, the Potency in assay [17] is 8.63 µM (active).

With `CCCCCCCCCCCCN(CCO)CCO`, the Potency entry in [1], in [4], in [5], in [6], in assay [7] and in assay [15] was “inactive” in each case. Further, the Potency entry in assay [8], in assay [9], in [10], in assay [11], in assay [12] and in assay [13] was “inactive” each time. For the same molecule, the Potency in assay [16] is 54.3 µM (active).

As for `CC(C)(C)C1=CC(=O)C=C(C(C)(C)C)C1=O`, the Potency entry in assay [1], in [4], in assay [6], in [7], in assay [15] and in assay [8] was “inactive” each time. Moreover, the Potency result in assay [9], in assay [10], in assay [18], in assay [11], in assay [12] and in assay [13] was “inactive” throughout. Also, the Potency in assay [2] is 30.6 µM (active); in [3] it was 61.1 µM (active).
